Laboratory results: PubChem BioAssay AID1159580 (chemical genetic matrix, 2015)
Several values for one entry are separate records, joined by “and”; a condition that tells them apart may be missing. Equal values may be shown once. Out of some 5,500 compounds screened, about 2,000 (36%) were called active. Inconclusive results (about 18%) are left out. No stated cut-off is given here; in the data, active means normalized growth mostly below about 0.91 (no sharp cut-off); inconclusive means no clear call, values can overlap the other calls; inactive means mostly above about 0.92. This is one part of the list.

Test: chemical genetic growth profiling, strain panel (AID 1159580);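 further: tested at 20 µM; growth read once vehicle control cultures reached saturation at 30 °C; 1 = growth at the plate median or of vehicle wells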
Details: S. cerevisiae deletion strains, growth OD

Measured: normalized growth

CCC(C)C(=O)OC1[C@@H]2CC3=C4CC(=O)O[C@@H](c5ccoc5)[C@]4(C)CCC3[C@@](C)(C2=O)[C@@H](CC(=O)OC)C1(C)C (stereo not given in full)
inactive: locus YAL021C, strain ccr4, stronger effect = lower value 1.02 | locus YAL026C, strain drs2, stronger effect = lower value 1.01 | locus YAL030W, strain snc1, stronger effect = lower value 1.01 | locus YBL061C, strain skt5, stronger effect = lower value 1.01 | locus YBR009C, strain hhf1, stronger effect = lower value 1.01 | locus YBR021W, strain FUR4, stronger effect = lower value 1 | locus YBR023C, strain chs3, stronger effect = lower value 1 | locus YBR171W, strain sec66, stronger effect = lower value 1.01 | locus YBR229C, strain ROT2, stronger effect = lower value 0.999 | locus YBR231C, strain swc5, stronger effect = lower value 1.01 | locus YBR279W, strain paf1, stronger effect = lower value 1.01 | locus YCL011C, strain gbp2, stronger effect = lower value 1.01 | locus YCL016C, strain dcc1, stronger effect = lower value 1.01 | locus YCL029C, strain bik1, stronger effect = lower value 1 | locus YCL061C, strain MRC1, stronger effect = lower value 1 | locus YCL069W, strain vba3, stronger effect = lower value 1.02 | locus YCR088W, strain abp1, stronger effect = lower value 1 | locus YDL005C, strain med2, stronger effect = lower value 1 | locus YDL035C, strain GPR1, stronger effect = lower value 0.987 | locus YDL040C, strain nat1, stronger effect = lower value 0.991 | locus YDL074C, strain BRE1, stronger effect = lower value 1.01 | locus YDL101C, strain DUN1, stronger effect = lower value 1.02 | locus YDL185W, strain tfp1, stronger effect = lower value 1.01 | locus YDL192W, strain arf1, stronger effect = lower value 0.994 | locus YDR001C, strain nth1, stronger effect = lower value 1 | locus YDR069C, strain doa4, stronger effect = lower value 0.992 | locus YDR101C, strain arx1, stronger effect = lower value 0.991 | locus YDR137W, strain rgp1, stronger effect = lower value 0.961 | locus YDR159W, strain sac3, stronger effect = lower value 0.998 | locus YDR162C, strain NBP2, stronger effect = lower value 0.995 | locus YDR195W, strain ref2 0.987 | locus YDR297W, strain sur2, stronger effect = lower value 1.01 | locus YDR318W, strain mcm21, stronger effect = lower value 1 | locus YDR334W, strain swr1, stronger effect = lower value 1 | locus YDR335W, strain msn5, stronger effect = lower value 1.01 | locus YDR388W, stronger effect = lower value 1.01 | locus YDR392W, strain spt3, stronger effect = lower value 0.979 | locus YDR502C, strain sam2, stronger effect = lower value 1.02 | locus YEL003W, strain gim4, stronger effect = lower value 1.01 | locus YEL037C, strain rad23, stronger effect = lower value 1.01 | locus YEL061C, strain CIN8 (second series), stronger effect = lower value 1.01 | locus YER015W, strain faa2, stronger effect = lower value 0.999 | locus YER016W, strain bim1, stronger effect = lower value 0.999 | locus YER110C, stronger effect = lower value 1.02 | locus YER111C, strain swi4, stronger effect = lower value 0.99 | locus YER155C, strain BEM2 (second series), stronger effect = lower value 1.01 | locus YER155C, strain BEM2, stronger effect = lower value 1.01 | locus YER167W, strain BCK2, stronger effect = lower value 1 | locus YFR010W, strain ubp6, stronger effect = lower value 1.02 | locus YGL078C, strain dbp3, stronger effect = lower value 1.02 | locus YGL086W, strain mad1, stronger effect = lower value 1 | locus YGL167C, strain pmr1, stronger effect = lower value 1.01 | locus YGL173C, strain kem1, stronger effect = lower value 1 | locus YGL227W, strain vid30, stronger effect = lower value 0.999 | locus YGL240W, strain doc1, stronger effect = lower value 0.989 | locus YGL248W, strain PDE1, stronger effect = lower value 1.01 | locus YGL253W, strain hxk2, stronger effect = lower value 1.03 | locus YGR078C, strain PAC10, stronger effect = lower value 1.02 | locus YGR135W, strain pre9, stronger effect = lower value 1.04 | locus YGR229C, strain SMI1, stronger effect = lower value 0.982 | locus YGR252W, strain gcn5, stronger effect = lower value 1.02 | locus YHR013C, strain ard1, stronger effect = lower value 1.01 | locus YHR027C, strain rpn1, stronger effect = lower value 0.994 | locus YHR030C, strain SLT2, stronger effect = lower value 0.959 | locus YHR079C, strain IRE1 (second series), stronger effect = lower value 1.01 | locus YHR079C, strain IRE1, stronger effect = lower value 0.95 | locus YHR094C, strain hxt1, stronger effect = lower value 1 | locus YHR129C, strain ARP1, stronger effect = lower value 1.01 | locus YHR142W, strain chs7, stronger effect = lower value 1.04 | locus YHR200W, strain rpn10, stronger effect = lower value 1 | locus YIL066C, strain RNR3, stronger effect = lower value 0.998 | locus YIL073C, strain SPO22, stronger effect = lower value 1.06 | locus YIL125W, strain kgd1, stronger effect = lower value 0.998 | locus YIR030C, strain dcg1, stronger effect = lower value 1 | locus YJL092W, strain hpr5, stronger effect = lower value 1 | locus YJL095W, strain BCK1 (second series), stronger effect = lower value 1 | locus YJL095W, strain BCK1, stronger effect = lower value 1.04 and 0.958 | locus YJL115W, strain asf1, stronger effect = lower value 1 | locus YJL129C, strain trk1, stronger effect = lower value 1.01 | locus YJL134W, strain LCB3, stronger effect = lower value 1 | locus YJL154C, strain vps35, stronger effect = lower value 1 | locus YJL164C, strain tpk1, stronger effect = lower value 1.02 | locus YJL166W, strain qcr8, stronger effect = lower value 1.01 | locus YJL168C, strain set2, stronger effect = lower value 1.01 | locus YJL187C, strain SWE1 (second series), stronger effect = lower value 1.03
